Laboratory results published in PubChem BioAssay (Tox21).
Records with an inconclusive call do not appear. The source made the active and inactive calls. Unless noted, the call rests on the fitted dose curve; in most records, active means well fitted curve in the direction sought with a large enough effect in the repeat runs; inconclusive means weak or mixed curves; inactive means no such curve, though single readings can be large; an effect the other way counts as inactive or inconclusive.

Columns and labels:
[1] = qHTS assay to identify small molecule antagonists of the estrogen related receptor (ERR) signaling pathway from Tox21 library - cell viability counter screen (AID 1224834); further: nearly all actives have a fitted effect of over 30% in size
Procedure, shortened: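 ERR reporter cells, 2,000 per well, rested 6 h, then exposed to compound in DMSO for 17.5 hours at 37 C. Viability read as fluorescence after 30 min with CellTiter-Fluor.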

[2] = qHTS assay to identify small molecule agonists of the constitutive androstane receptor (CAR) signaling pathway - cell viability counter screen (AID 1224836); further: series mostly up to about 92 µM; nearly all actives have a fitted effect of over 45% in size
Procedure, shortened: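 HepG2 cells stably carrying hCAR and a CYP2B6-2.2kb reporter; 15-concentration compounds plus PK11195 (final 0.75 uM), 23 hr at 37 C/5% CO2. Viability read by CellTiter-Fluor fluorescence.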

[3] = qHTS assay to identify small molecule antagonists of the constitutive androstane receptor (CAR) signaling pathway - cell viability counter screen (AID 1224837); further: series mostly up to about 92 µM; nearly all actives have a fitted effect of over 45% in size
Procedure, shortened: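 HepG2 cells stably carrying hCAR and CYP2B6-2.2kb reporter, stimulated with 50 nM CITCO and compounds at 15 concentrations for 23 h at 37 C. Viability measured by CellTiter-Fluor fluorescence.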

[4] = target: Nuclear receptor subfamily 1 group I member 3 (Homo sapiens) (UniProt Q14994); test: qHTS assay to identify small molecule antagonists of the constitutive androstane receptor (CAR) signaling pathway (AID 1224838); further: nearly all actives have a fitted effect of over 40% in size
Procedure, shortened: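 HepG2 cells stably carrying hCAR and a CYP2B6-2.2kb luciferase reporter, seeded 4 hrs before compound (15 concentrations). Stimulated with 50 nM CITCO for 24 hr at 37 C. ONE-Glo luminescence read after 30 min at room temperature.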

[5] = target: Nuclear receptor subfamily 1 group I member 3 (Homo sapiens) (UniProt Q14994); test: qHTS assay to identify small molecule agonists of the constitutive androstane receptor (CAR) signaling pathway (AID 1224839); further: series mostly up to about 92 µM; nearly all actives have a fitted effect of over 15% in size
Procedure, shortened: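 HepG2 cells stably co-transfected with hCAR and a CYP2B6-2.2kb luciferase reporter; compounds at 15 concentrations with 0.75 uM PK11195 present. After 24 hr at 37 C, luciferase read by ONE-Glo luminescence.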

[6] = qHTS assay to identify small molecule antagonists of the estrogen related receptor signaling pathway with the pleiotropic PPARgamma coactivator (PGC) from Tox21 10K library - cell viability counter screen (AID 1224840; active means well fitted cell-killing curve with a large enough effect in the repeat runs, not every such curve was filed as active; further: nearly all actives have a fitted effect of over 40% in size)
Procedure, shortened: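 PGC/ERR cells (2,000/well) plated 6 h, then compound-treated for 17.5 h at 37 C. Viability measured by CellTiter-Fluor fluorescence after 30 min at 37 C, multiplexed with the pathway assay.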

[7] = target: Thyrotropin receptor (Homo sapiens) (UniProt P16473); test: qHTS assay to identify small molecule agonists of the thyroid stimulating hormone receptor (TSHR) signaling pathway (AID 1224843; calls by dose curve; further: nearly all actives have a fitted effect of over 45% in size)
Procedure, shortened: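 Cell line HEK293 with TSHR; density 800/well. Exposure 30 min RT. Readout HTRF cAMP (cAMP-d2/anti-cAMP-cryptate), 1 h RT before reading.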

[8] = qHTS assay to identify small molecule agonists of the hypoxia (HIF-1) signaling pathway - cell viability counter screen (AID 1224844; calls by dose curve; further: nearly all actives have a fitted effect of over 50% in size)
Procedure, shortened: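 HRE-bla ME-180 cells, 2,000/well in 0.5% dialyzed FBS medium, treated 17 h at 37C with compounds. Viability read in the same wells as the bla reporter, by CellTiter-Glo luminescence after 30 min at room temperature.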

[9] = qHTS assay to identify small molecule agonists of H2AX (AID 1224845; active means well fitted activation curve with a large enough effect in the signal ratio in the repeat runs, not every such curve was filed as active; the % refers to the signal ratio)
Procedure, shortened: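 Wild-type CHO-K1 cells plated overnight, then exposed 3 hr at 37C to compounds at 15 concentrations (0.76% DMSO). Lysed, then HTRF anti-pH2AX(S139)-cryptate/anti-H2AX-d2 detection after 24 hr at room temperature; emissions 665 and 620 nm.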

[10] = qHTS assay to identify small molecule agonists of the hypoxia (HIF-1) signaling pathway (AID 1224846; active means well fitted activation curve with a large enough effect in the signal ratio in the repeat runs, not every such curve was filed as active; the % refers to the signal ratio)
Procedure, shortened: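 HRE-bla ME-180 beta-lactamase reporter cells in medium with 0.5% dialyzed FBS, pre-incubated 5 h then exposed to compounds 17 h at 37C, 5% CO2; reporter induction read with CCF4-AM FRET substrate.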

[11] = qHTS assay to identify small molecule agonists of H2AX - cell viability counter screen (AID 1224847; calls by dose curve; further: top concentration of the series differs between compounds; nearly all actives have a fitted effect of over 30% in size)
Procedure, shortened: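 CHO-K1 cells plated overnight at 37C, then exposed 3 h at 37C to compounds at 15 concentrations (0.76% DMSO final). Viability by CellTiter-Glo luminescence after 30 min at room temperature.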

[12] = qHTS RealTime-Glo MT Cell Viability Assay in HepG2 cells - 24 hour (AID 1224867); further: nearly all actives have a fitted effect of over 50% in size
Procedure, shortened: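 Cells + NanoLuc/prosubstrate dispensed (600 cells/well) → 5 h at 37 C/5% CO2 → compounds in DMSO transferred → 40 h incubation at 37 C, luminescence read at 0, 8, 16, 24, 32, 40 h.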

[13] = qHTS RealTime-Glo MT Cell Viability Assay in HEK293 cells - 32 hour (AID 1224868); further: top concentration of the series differs between compounds; nearly all actives have a fitted effect of over 50% in size
Procedure, shortened: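 Tox21 10K qHTS, HEK293, 600 cells/well, RealTime-Glo reagent co-dispensed with cells; 5 h preincubation, compound by pintool, 37 C, luminescence at 0–40 h.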

[14] = A CellTox Green Cytotoxicity Assay to monitor cytotoxicity in HEK293 cells - 0 hour (AID 1224869); further: nearly all actives have a fitted effect of over 50% in size
Procedure, shortened: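 HEK293 cells, 600/well, were preincubated 5 hours and then exposed to compounds at 37 C for up to 40 hours. A cell-impermeant cyanine dye staining dead-cell DNA was read by fluorescence at 0, 8, 16, 24, 32 and 40 h time points.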

[15] = qHTS RealTime-Glo MT Cell Viability Assay in HepG2 cells - 40 hour (AID 1224870); further: nearly all actives have a fitted effect of over 50% in size
Procedure, shortened: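 HepG2 cells mixed with RealTime-Glo MT reagents (NanoLuc plus cell-permeant prosubstrate) were seeded at 600 cells/well, incubated 5 h at 37 C/5% CO2, then pinned with compounds in DMSO; nonlytic luminescence tracked viability during 40 h treatment.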

[16] = target: Luciferin 4-monooxygenase (Photinus pyralis) (UniProt P08659); test: qHTS assay to identify small molecule inhibitors of firefly luciferase (AID 1224835); further: series mostly up to about 120 µM; nearly all actives have a fitted effect of over 25% in size
Procedure, shortened: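 Quantitative HTS format; KM concentrations of both substrates. Purified P. pyralis FLuc activity quantified from luminescence images.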

[17] = qHTS assay to identify small molecule antagonists of the estrogen related receptor signaling pathway with the pleiotropic PPARgamma coactivator (PGC) from Tox21 10K library (AID 1224841; call rule not given here)
Procedure, shortened: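 PGC/ERR cell line, 2,000 cells/well, pre-incubated 6 hours at 37 C, then exposed to compounds for 18 hours at 37 C; luciferase read with One-Glo luminescence after 30 min at room temperature.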

[18] = qHTS assay to identify small molecule agonists of the estrogen related receptor signaling pathway with the pleiotropic PPARgamma coactivator (PGC) from Tox21 10K library (AID 1224842); further: nearly all actives have a fitted effect of over 15% in size
Procedure, shortened: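 PGC/ERR reporter cells (NTP line) were seeded 2,000 per well, rested 6 h at 37 C/5% CO2, then pin-dosed with compounds in DMSO for 18 h at 37 C; luciferase read by One-Glo luminescence after 30 min at room temperature.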

[19] = qHTS assay to identify small molecule antagonists of the estrogen related receptor (ERR) signaling pathway from Tox21 library (AID 1224848); further: nearly all actives have a fitted effect of over 50% in size
Procedure, shortened: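 Screening used an ERR reporter line supplied by NTP, exposed for 18 h at 37 C to library compounds delivered in DMSO. Signal was luciferase luminescence developed with ONE-Glo at room temperature for 30 min.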

Measured: Potency

Chain of Luciferin 4-monooxygenase (Photinus pyralis) (P08659 whole entry, looked up): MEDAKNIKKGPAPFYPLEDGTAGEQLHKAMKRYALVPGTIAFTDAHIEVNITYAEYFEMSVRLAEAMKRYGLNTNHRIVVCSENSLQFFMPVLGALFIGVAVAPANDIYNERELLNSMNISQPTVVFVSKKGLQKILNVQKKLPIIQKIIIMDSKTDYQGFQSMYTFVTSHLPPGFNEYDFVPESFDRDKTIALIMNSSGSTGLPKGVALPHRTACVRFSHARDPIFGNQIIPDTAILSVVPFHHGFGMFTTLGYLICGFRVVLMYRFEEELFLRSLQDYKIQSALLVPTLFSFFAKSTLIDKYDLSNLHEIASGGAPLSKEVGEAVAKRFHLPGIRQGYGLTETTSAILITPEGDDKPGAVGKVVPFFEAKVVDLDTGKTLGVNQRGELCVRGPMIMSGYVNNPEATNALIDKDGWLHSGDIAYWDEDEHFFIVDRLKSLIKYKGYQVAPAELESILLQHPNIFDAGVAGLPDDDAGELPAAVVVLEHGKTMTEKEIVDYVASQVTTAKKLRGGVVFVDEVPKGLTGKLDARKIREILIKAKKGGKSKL
Chain of Thyrotropin receptor (Homo sapiens) (P16473 whole entry, looked up): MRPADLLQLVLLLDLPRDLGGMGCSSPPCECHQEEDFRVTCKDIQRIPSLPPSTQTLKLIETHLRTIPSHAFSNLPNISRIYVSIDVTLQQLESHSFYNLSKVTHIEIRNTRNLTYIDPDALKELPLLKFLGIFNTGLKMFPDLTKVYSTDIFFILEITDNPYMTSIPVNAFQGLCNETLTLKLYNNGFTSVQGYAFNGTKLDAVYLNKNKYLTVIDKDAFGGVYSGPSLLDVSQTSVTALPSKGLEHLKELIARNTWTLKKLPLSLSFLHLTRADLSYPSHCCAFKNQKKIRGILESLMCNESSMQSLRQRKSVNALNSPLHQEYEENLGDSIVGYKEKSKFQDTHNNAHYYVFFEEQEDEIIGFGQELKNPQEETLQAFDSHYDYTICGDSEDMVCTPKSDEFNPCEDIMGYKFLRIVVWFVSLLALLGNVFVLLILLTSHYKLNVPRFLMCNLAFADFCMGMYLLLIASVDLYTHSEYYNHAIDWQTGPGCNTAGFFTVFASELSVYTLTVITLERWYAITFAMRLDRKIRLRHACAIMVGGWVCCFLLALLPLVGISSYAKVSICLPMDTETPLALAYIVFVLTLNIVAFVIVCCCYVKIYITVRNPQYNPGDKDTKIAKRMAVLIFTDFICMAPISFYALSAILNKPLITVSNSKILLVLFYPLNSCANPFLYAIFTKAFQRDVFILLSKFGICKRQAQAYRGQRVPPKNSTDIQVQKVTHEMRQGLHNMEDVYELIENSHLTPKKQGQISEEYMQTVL
Chain of Nuclear receptor subfamily 1 group I member 3 (Homo sapiens) (Q14994 whole entry, looked up): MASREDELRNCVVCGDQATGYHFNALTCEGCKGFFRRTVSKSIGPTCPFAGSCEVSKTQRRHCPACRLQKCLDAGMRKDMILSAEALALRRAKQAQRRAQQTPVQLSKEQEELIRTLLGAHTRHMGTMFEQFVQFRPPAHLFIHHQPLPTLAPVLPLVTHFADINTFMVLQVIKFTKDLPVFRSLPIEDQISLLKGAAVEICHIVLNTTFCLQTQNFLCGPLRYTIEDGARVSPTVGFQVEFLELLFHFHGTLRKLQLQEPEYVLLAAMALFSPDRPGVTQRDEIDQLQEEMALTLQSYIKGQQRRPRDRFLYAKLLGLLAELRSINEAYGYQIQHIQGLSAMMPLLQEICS

OCc1cccc(Oc2ccccc2)c1
not listed: [16] | [17] | [18] | [19]
inactive: all other assays above

O=C(O)/C=C/C(=O)O
not listed: [1] | [5] | [6] | [17] | [18] | [19]
inactive: all other assays above

C=C(C)C(=O)OCC(C)C
not listed: [4] | [5] | [17] | [18] | [19]
inactive: all other assays above

CC(C)c1cccc(C(C)C)c1
not listed: [4] | [5]
inactive: all other assays above

COc1ccccc1OCC(O)CO (configuration not stated)
not listed: [4] | [5] | [10] | [17] | [18] | [19]
inactive: all other assays above

CCCCCCCC=O
not listed: [4] | [5] | [7] | [17] | [18] | [19]
inactive: all other assays above

C=CCCCCCCCCC(=O)O
not listed: [4] | [5] | [17] | [18] | [19]
inactive: all other assays above

NC(=S)NNC(N)=S
not listed: [4] | [5] | [17] | [18] | [19]
inactive: all other assays above

C[C@]12CC[C@@H]3c4ccc(O)cc4CC[C@H]3[C@@H]1C[C@@H](O)[C@@H]2O
not listed: [4] | [5] | [17] | [18] | [19]
inactive: all other assays above
